Laboratory results published in ChEMBL document CHEMBL4513216, “Probing the Open Global Health Chemical Diversity Library for Multistage-Active Starting Points for Next-Generation Antimalarials” (ACS Infect Dis, 2020).
In all, about 69,000 compounds went through this assay and about 8,600 (12%) showed an effect of 50% or more. The entries come from a sample that favours strong results as a whole.

Each molecule was assayed on Plasmodium berghei (assay: Screen against P. berghei liver stage (PbLuc), transformed with Luciferase, at 10uM). Conditions: tested at 10 uM.
Type: functional, HepG2

Row | Structure (SMILES) | INHIBITION [%]
1 | CCCn1nccc1NC(=O)CN1CCCC1Cn1nc(C)nc1C (centres undefined) | -101
2 | COc1c(C2CCCN2Cc2nc(C3CC3)no2)c(C)nn1C (centres undefined) | 52.3
3 | O=C(NCC1CCCO1)c1coc(Cn2cnc3ccccc32)n1 (centres undefined) | 69.1
4 | NC(=O)CN1CCC(C(=O)NCCc2nc(-c3ccccc3)cs2)CC1 | -53.6
5 | CCN(C)c1ncnc2c1CCN(Cc1nccs1)CC2 | -37.8
6 | CCSc1ncc(-c2cc(C3CCC3)nc(N)c2C#N)cn1 | 48.5
7 | c1cc(CN2C[C@@H]3OCCN(CCN4CCCC4)[C@@H]3C2)co1 | 15.7
8 | Cc1cnn(CC2CCCN2Cc2coc(-c3ccccc3)n2)c1 (centres undefined) | -14.2
9 | CCN1CCC(NC(=O)CN2CCCC2Cn2cc(C)cn2)CC1 (centres undefined) | 11.2
10 | O=C(Nc1ccc(-c2csnn2)cc1)NC(CCO)C1CC1 (centres undefined) | 6.11
11 | CN1CCCN(c2nccc(-c3c[nH]c4ccc(Br)cc34)n2)CC1 | 41.2
12 | Cc1nc(CN(C)C2CCCN(c3cccnn3)C2)no1 (centres undefined) | -31.9
13 | COCCO[C@H]1CCN(C(=O)c2ccco2)[C@H]1Cc1cnn(C)c1 | -22.5
14 | Cc1nc(NC2CCCC2)cc(C2CCN2c2ncccn2)n1 (centres undefined) | 26.7
15 | CN(C)C(C(=O)Nc1nccs1)c1c(F)cccc1Cl (centres undefined) | 50.8
16 | CN(Cc1nnc2ccccn12)C(=O)CCNC(=O)C(C)(C)C | 8.77
17 | O=C(CN1CCCC1)N1CCCC1c1nc(O)cc(-c2ccccn2)n1 (centres undefined) | -1.85
18 | CCN(C)C(=O)c1cccc(S(=O)(=O)NCCc2csc(N)n2)c1 | 48
19 | CC(C)c1ccc(O)c(C(=O)NC2CCN(c3ncccn3)CC2)c1 | 0.643
20 | Cc1c(CN2C[C@H](O)[C@@H](N3CCOCC3)C2)[nH]c2ccc(F)cc12 | 63.1
21 | CC(C)(C)c1nnc(CN2CCN(CC(O)c3ccccc3)CC2)o1 (centres undefined) | 58.2
22 | Cc1nc(O)ccc1C(=O)NCc1ncccc1F | 12.6
23 | Cc1n[nH]c(C)c1CNC(=O)N(Cc1ccccc1)CC(C)(C)O | 68

Row | Structure (SMILES) | INHIBITION [%]
24 | Cc1ccccc1OCCCC(=O)NCc1ccnc(O)c1 | 9.6
25 | Cc1nc(C)n(CC2CCCN2c2ncnc3sccc23)n1 (centres undefined) | -3.81
26 | COc1cccc(CN(C)C(=O)CSc2ccc3c(c2)OCCO3)c1 | -45.8
27 | CCN(CC)C(=O)[C@@H]1C[C@@H](n2cc(-c3cccc(OC)c3)nn2)CN1 | 53.3
28 | CN(Cc1ccncc1)C(=O)NC1CCS(=O)(=O)C1 (centres undefined) | -4.12
29 | COc1ccc(F)c(F)c1CN1CCC2(CC1)[C@H](O)C[C@@H]2OCCN | 7.31
30 | O=C(CN1CCC(OCC2CCCO2)CC1)NCC(F)(F)F (centres undefined) | 1.2
31 | CN(CC(=O)Nc1nc2c(s1)CCC2)C(=O)c1cccs1 | -8.51
32 | CCC(CNC(=O)c1cc(OC)ccc1Br)N1CCc2ccccc2C1 (centres undefined) | 33.5
33 | Cc1nnc2n1CCN(C(=O)c1cc3cc(F)ccc3[nH]1)C2 | 14.1
34 | CCC(CNC(=O)c1cncc(Br)c1)N1CCc2ccccc2C1 (centres undefined) | 66.3
35 | CCOC(=O)c1cnn(-c2cc(Oc3ccccc3C)ncn2)c1N | -35.9
36 | c1cc(CN2CCO[C@H]3[C@H](OCCN4CCCC4)CC[C@@H]32)co1 | 48
37 | CC(c1ccncc1)N(CCN(C)C)C(=O)Nc1ccc(Cl)c(Cl)c1 (centres undefined) | -32.1
38 | CCOC(=O)C1(Cc2cccc(OC)c2)CCCN(Cc2ncc[nH]2)C1 (centres undefined) | 41.2
39 | Cc1ccc(CN2CCC3(CCC3NC(=O)c3ccn(C)c3)CC2)s1 (centres undefined) | -6.39
40 | CCC(O)CN(C)Cc1nnc2ccccn12 (centres undefined) | 61.8
41 | Cc1cc(N2CCC(NC(=O)C3CC3)CC2)nc(-c2ccncc2)n1 | 23.4
42 | O=C(CCn1cncn1)NC1CCc2nccn2C1 (centres undefined) | -3.7
43 | Cc1ccc(C(=O)N(C)Cc2csc(Br)c2)c(=O)[nH]1 | 21.8
44 | Cc1noc(NC(=O)c2cccc(Br)c2)n1 | 88.2
45 | CC(C)=CCC1(C(=O)O)CCCN(c2cc(N)ncn2)C1 (centres undefined) | 46.4
46 | c1cncc(C2COC3(CCN(CC4CC4)CC3)C2)c1 (centres undefined) | -18.2

Row | Structure (SMILES) | INHIBITION [%]
47 | Nc1nccnc1C1CN(C(=O)COc2cccnc2)CCO1 (centres undefined) | -50.3
48 | CCN1CC(C(=O)NCc2nn(CC)c3ccccc23)CCC1=O (centres undefined) | 65
49 | CCN(CCC(=O)OC)S(=O)(=O)c1cnc2c(c1)c(C)nn2C | 35.1
50 | CS(=O)(=O)N1C[C@H](C(=O)Nc2cccnc2)[C@@H]2CCO[C@@H]2C1 | -7.7
51 | COCc1noc(CN2C(=O)OC[C@@H]2C(C)C)n1 | 14.6
52 | C=C(C)CN1CCN(Cc2cnc(OC)nc2)CC1 | 25.6
53 | Cc1nn(-c2ccccc2)c(C)c1-c1ccnc(N2CCC(O)CC2)n1 | 20.2
54 | Cc1cc(CNS(C)(=O)=O)ccc1N(C)C | 25.5
55 | c1coc(CN2CCO[C@H]3[C@H](OCC4CCCC4)CC[C@@H]32)c1 | 47.4
56 | CCN1CCCC1CNCc1cc2cc(OC)c(OC)cc2[nH]c1=O (centres undefined) | 18.3
57 | Cc1ccsc1[C@@H]1CCN(C(=O)CCc2nc3ccccc3[nH]2)C[C@H]1O | -27.5
58 | O=C(NCC1CCCCC1)NC1CCCc2c1cnn2CCO (centres undefined) | 55.1
59 | CSc1ccccc1NC(=O)c1ccc(N2CCOCC2)nn1 | -117
60 | Cc1ccc(CNC(=O)NC(C)CCS(C)(=O)=O)cc1F (centres undefined) | -1.15
61 | CCCn1nccc1-c1cnc(CC2CCN(C(C)=O)C2)cn1 (centres undefined) | 19.3
62 | Cc1occc1CNC(=O)C1(C)CCCN1C(=O)c1ccccc1 (centres undefined) | 28.7
63 | Cc1cc(C(=O)N2CCCC3(CN(C)C(=O)O3)C2)c2ccc(F)cc2n1 (centres undefined) | 37.7
64 | CC(c1nc(C(C)(C)C)no1)N1CCN(Cc2ccc(C#N)cc2)CC1 (centres undefined) | -4.94
65 | CN(C)C(=O)Cn1c2c(ccc1=O)CC(NCc1cccnc1)CC2 (centres undefined) | 57.1
66 | Cc1cc(CNCC2Cn3nnc(C)c3CO2)oc1C (centres undefined) | 60
67 | O=C(c1cccc2ccnn12)N1CCC[C@H]1CN1CCCC1 | 19.8
68 | CCc1nnc(CN2CCOC(Cn3cc(C)cn3)C2)o1 (centres undefined) | 15.5
69 | CC(C)Cc1cc(CN2C[C@@H]3CC[C@H]2CN(Cc2cscn2)C3)n[nH]1 | 39.9
